From PubChem BioAssay
The list is not random: actives were taken first. Their share in the collection is about 3.3%.
PI5P4Ka inh: qHTS for Inhibitors of phosphatidylinositol 5-phosphate 4-kinase (PI5P4K). 330,000 compounds, 1.2% hits. Phosphatidylinositol 5-phosphate 4-kinase type-2 alpha (Homo sapiens), P48426. max response, %. PI5P4Kalpha enzyme, ADP-Glo luminescence, 60 min; stronger effect = lower value; active = max response of -50% or lower; inconclusive = between -30% and -50%; inactive = -30% or higher; also: value at the top dose of about 77 µM
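PI5P4Kalpha ADP-Glo assay; 5 microM ATP final; 60 min RT reaction; HEPES pH 7.4/EGTA/CHAPS, 5% DMSO; controls lacking substrate or enzyme; luminescent end-point.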
USP1 inh: Inhibitors of USP1/UAF1: Primary Screen; recombinant USP1/UAF1, Ub-Rhodamine cleavage fluorescence; 390,000 compounds, 0.23% hits; AID 743255, 2014; Potency, µM (doses to about 57.1 µM), usual class: inhibitors; Ubiquitin carboxyl-terminal hydrolase 1 (Homo sapiens), O94782; also: nearly all actives have a fitted effect of over 60% in size
Target sequence (O94782 whole entry, looked up): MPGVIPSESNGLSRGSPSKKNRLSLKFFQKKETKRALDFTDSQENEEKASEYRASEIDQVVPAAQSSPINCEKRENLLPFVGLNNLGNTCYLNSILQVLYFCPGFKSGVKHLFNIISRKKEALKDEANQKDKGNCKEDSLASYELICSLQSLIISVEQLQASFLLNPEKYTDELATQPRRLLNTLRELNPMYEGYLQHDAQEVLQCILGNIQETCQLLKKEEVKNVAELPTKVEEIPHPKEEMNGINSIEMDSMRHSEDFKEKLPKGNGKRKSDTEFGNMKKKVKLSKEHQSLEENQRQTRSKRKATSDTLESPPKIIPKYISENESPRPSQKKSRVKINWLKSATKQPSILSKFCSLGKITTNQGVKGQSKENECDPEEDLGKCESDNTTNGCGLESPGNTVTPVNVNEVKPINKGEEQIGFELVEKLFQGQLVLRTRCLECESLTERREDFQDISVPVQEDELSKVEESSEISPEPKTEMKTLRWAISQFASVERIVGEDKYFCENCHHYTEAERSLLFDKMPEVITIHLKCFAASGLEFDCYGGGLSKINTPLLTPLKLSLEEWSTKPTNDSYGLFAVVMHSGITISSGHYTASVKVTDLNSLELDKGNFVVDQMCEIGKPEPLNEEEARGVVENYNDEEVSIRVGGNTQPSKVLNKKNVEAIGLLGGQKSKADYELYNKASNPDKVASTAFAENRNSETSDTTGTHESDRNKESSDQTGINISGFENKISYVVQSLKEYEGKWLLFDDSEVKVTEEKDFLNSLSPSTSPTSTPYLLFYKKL
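In this screen, compounds sit with the deubiquitinase complex (1nM) for 15 min at room temperature before Ub-Rho is added at 150nM final. Fluorescence rise is then followed for 6 reads every 60 seconds.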
PLK1 PBD inh: qHTS for Inhibitors of PLK1-PDB (polo-like kinase 1 - polo-box domain): Primary Screen | Plk1 PBD binding of FITC phosphopeptide, fluorescence polarization | AID 720504, 2013 | Potency, µM, usual class: inhibitors | 360,000 compounds, 2.8% hits; also: series mostly up to about 57 µM; nearly all actives have a fitted effect of over 65% in size
USP2a block: qHTS Assay for Inhibitors of Ubiquitin-specific Protease USP2a Using CHOP2 as the Reporter; Ubiquitin carboxyl-terminal hydrolase 2 (Homo sapiens), O75604; Potency, µM (top dose mostly 38.3 µM), actives largely listed as inhibitors; 330,000 compounds, 0.01% hits; USP2 core, Ub-CHOP2 coupled fluorogenic reporter, 485/531; AID 463254, 2010
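USP2 core (10nM final) preincubated 30min RT with compound in 20mM Tris-HCl pH 8.0, 2mM CaCl2, 2mM beta-mercaptoethanol, 0.05% CHAPS; 25nM Ub-CHOP2 plus 25nM reporter substrate added, fluorescence (Ex485/Em531) read after 60min.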
WRN helicase inh: qHTS for Inhibitors of WRN Helicase. 360,000 compounds, 0.46% hits. Potency, µM (titrated, usually from 114 µM), actives largely listed as inhibitors. Bifunctional 3'-5' exonuclease/ATP-dependent helicase WRN (Homo sapiens), Q14191. WRN helicase unwinding, fluorescent forked duplex, kinetic; also: nearly all actives have a fitted effect of over 55% in size
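Enzyme (20 nM final) and test compound sit together 15 min at room temperature before substrate addition. Substrate is a single-forked duplex oligonucleotide (100 nM) labelled with fluorophore and quencher, with 2 mM ATP; helicase unwinding raises red fluorescence, read kinetically.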
Of the large screens only hits and unclear results are named; the others gave an inactive call. Unless noted, calls follow the shape of the dose curve; as a rule, active = well fitted curve in the direction sought with a large enough effect; inconclusive = small, poorly fitted or top-dose-only effect, or another doubt; inactive = no such curve, though single readings can be large; an effect the other way counts as inactive or inconclusive.

O=c1c2ccccc2nc(/C=C\c2ccc(F)cc2)n1-c1ccccc1F	none (no result: PI5P4Ka inh, PLK1 PBD inh, USP2a block, WRN helicase inh)
CCOc1ccc(N2C(=O)/C(=C/c3ccc(C)o3)C(=O)NC2=S)cc1	PI5P4Ka inh -76, USP1 inh inconclusive, PLK1 PBD inh 4.7µM, WRN helicase inh 45µM
CCOc1ccc(C=C2C(=O)NC(=S)NC2=O)cc1OCC	PI5P4Ka inh inconclusive, PLK1 PBD inh 8.4µM, WRN helicase inh inconclusive (no result: USP2a block)
CCN(CC)C(=O)N[C@H]1C[C@@H]2c3cccc4[nH]cc(c34)C[C@H]2N(C)C1	PI5P4Ka inh -75
O=C(O)Cn1cc(/C=C2\C(=O)NC(=O)N(c3ccc(Cl)cc3)C2=O)c2ccccc21	PLK1 PBD inh 15µM, WRN helicase inh inconclusive
CCOC(=O)c1ccc(-n2c(N)c(C(=O)NCC3CCCO3)sc2=S)cc1 (configuration not stated)	PLK1 PBD inh 12µM
CN(Cc1ccccc1)C(=O)CN1CCCC1=O	none
Cc1cccc(C(=O)NC(Oc2ccccc2)C(Cl)(Cl)Cl)c1 (configuration not stated)	PLK1 PBD inh 15µM
C=CCN1C(=O)NC(=O)/C(=C/c2c(CCN(C)C(=O)c3ccccc3)cc3c(c2OC)OCO3)C1=O	PI5P4Ka inh inconclusive, PLK1 PBD inh 24µM
CCOP(=O)(OCC)C(NC(=O)c1cccc(C)c1)C(Cl)(Cl)Cl (configuration not stated)	none
CN1CCN(c2oc(-c3ccc(COc4ccccc4)o3)nc2C#N)CC1	none (no result: PI5P4Ka inh, PLK1 PBD inh, USP2a block, WRN helicase inh)
O=C(/C=C/c1c[nH]c2ccccc12)c1c(O)n(CCc2ccccc2)c(=O)[nH]c1=O	PI5P4Ka inh -56, USP1 inh 25µM
Cc1ccccc1-n1c(C)cc(/C=C2/C(=O)NC(=O)N(Cc3ccco3)C2=O)c1C	none
O=C1C=CC2C3C(=O)N(c4ccccc4)C(=O)C3C1N2Cc1ccccc1 (configuration not stated)	PLK1 PBD inh inconclusive, WRN helicase inh inconclusive (no result: USP2a block)
COc1ccc(CCn2c(O)c(/C=N/NC(=O)c3ccncc3)c(=O)[nH]c2=O)cc1OC	PI5P4Ka inh -82
CCN(CC)C(=O)Cn1cc(/C=C2\C(=O)NC(=O)N(c3ccccc3F)C2=O)c2ccccc21	PLK1 PBD inh 4.7µM
O=C1NC(=O)N(Cc2ccccc2)C(=O)/C1=C/c1cnc(-c2ccccc2)nc1	PI5P4Ka inh -73, PLK1 PBD inh 6.7µM, WRN helicase inh inconclusive
COC(=O)C1=C(c2ccc(F)cc2F)C[C@@H]2CC[C@H]1N2C(=O)NCc1ccc(C(F)(F)F)cc1	none
CSc1ncc(/C=C2/C(=O)NC(=O)N(c3ccc(C(C)C)cc3)C2=O)cn1	PI5P4Ka inh inconclusive, PLK1 PBD inh 15µM, WRN helicase inh 50µM
O=C(Oc1ccc(Cl)cc1)N1CCOCC1	PLK1 PBD inh 11µM
COc1ccc(OCc2n[nH]c(=S)n2Cc2ccco2)cc1	PLK1 PBD inh 27µM
Cc1cccc(N2C(=O)/C(=C/c3ccc(CN(CCC#N)S(C)(=O)=O)o3)C(=O)NC2=S)c1	PI5P4Ka inh -56, USP1 inh 25µM, PLK1 PBD inh 7.5µM, WRN helicase inh 28µM
O=C(O)c1ccc[nH]c1=S	PLK1 PBD inh inconclusive
COc1ccccc1N1CCN(Cc2ccc3c(c2)OCO3)CC1	none (no result: USP2a block)
Cc1nn(Cc2ccccc2)c(C)c1C(=O)OCC(=O)NCc1ccco1	none
O=C(N/N=C/c1c(O)n(CCC2=CCCCC2)c(=O)[nH]c1=O)c1ccccc1	PI5P4Ka inh -60
C=Cc1cc(OC)c2c(c1)c(=O)oc1c2cc(OC)c2c(O)ccc(C3OC(C)C(O)C(C)(O)C3O)c21 (configuration not stated)	WRN helicase inh 10µM (no result: USP2a block)
N#CC(C#N)=NNc1ccc(S(N)(=O)=O)cc1	PI5P4Ka inh -107, PLK1 PBD inh 24µM, WRN helicase inh 56µM
O=C(Oc1cncc(Cl)c1)c1sccc1Cl	none (no result: USP2a block)
O=C1Nc2ccccc2C1Cc1nc2ccccc2c(=O)n1-c1ccccc1 (configuration not stated)	PLK1 PBD inh 21µM
CCN(CC)CCCN=Cc1c(O)n(CCc2ccc(OC)c(OC)c2)c(=O)[nH]c1=O	none
COc1ccccc1N1C(=O)NC(=O)/C(=C/c2ccc3c(c2)Cc2ccccc2-3)C1=O	PI5P4Ka inh inconclusive, PLK1 PBD inh 5.3µM
Cc1cc(C=C2C(=O)NC(=S)NC2=O)c(C)n1C1CCCC1	PLK1 PBD inh inconclusive
C[C@H]1COC2=C1C(=O)C(=O)c1c2ccc2c1CCCC2(C)C	PI5P4Ka inh -52, USP1 inh 32µM, PLK1 PBD inh 27µM, WRN helicase inh inconclusive
C/C(=N\NC(=O)c1ccncc1)c1c(O)n(Cc2ccccc2)c(=O)[nH]c1=O	PI5P4Ka inh inconclusive
O=C(Nc1ccc(OC(=O)N2CCCC2)cc1)N1CCOCC1	none (no result: PI5P4Ka inh)
O=c1[nH]c2ccccc2n1C1CCN(CCCC(c2ccc(F)cc2)c2ccc(F)cc2)CC1	PI5P4Ka inh -51
CN(C)c1c([N+](=O)[O-])cc(N2C(=O)C=CC2=O)cc1[N+](=O)[O-]	PI5P4Ka inh -86, PLK1 PBD inh 3µM, WRN helicase inh 35µM (no result: USP2a block)
Cc1cccc(-c2nc(CN3C(=O)CN=C(c4ccccc4)c4ccccc43)c(C)o2)c1	none (no result: PI5P4Ka inh, PLK1 PBD inh, USP2a block, WRN helicase inh)
Cc1ccc(C=C2C(Cl)=C(Cl)C(Cl)=C2Cl)cc1	PI5P4Ka inh inconclusive, PLK1 PBD inh 12µM, WRN helicase inh 45µM
CCOc1ccc2nc(NC(=O)c3cccn(Cc4ccc(Cl)cc4)c3=O)sc2c1	none (no result: PI5P4Ka inh, PLK1 PBD inh, USP2a block, WRN helicase inh)
O=C(N/N=C/c1c(O)n(CCC2=CCCCC2)c(=S)[nH]c1=O)c1ccccc1	PI5P4Ka inh -59, PLK1 PBD inh inconclusive
OCCNc1c2c(nc3ccccc13)CCCC2	none
CC(C)c1ccc(N2C(=O)NC(=O)/C(=C/c3cnc(-c4ccccc4)nc3)C2=O)cc1	PI5P4Ka inh -54, PLK1 PBD inh 12µM, WRN helicase inh 50µM
O=C1CC(c2ccc(F)cc2)c2c(c3ccccc3oc2=O)O1 (configuration not stated)	none (no result: PI5P4Ka inh, PLK1 PBD inh, USP2a block, WRN helicase inh)
CCNc1cc(N2CCN(C)CC2)ccc1[N+](=O)[O-]	none
O=c1oc(Cl)c(Cl)c2ccccc12	PLK1 PBD inh 0.34µM
COc1ccc(OCc2nnc(SCC(=O)NCC3CCCO3)n2N)cc1 (configuration not stated)	PLK1 PBD inh 17µM, WRN helicase inh inconclusive
C=CCn1c(O)c(/C=N/NC(=O)c2ccncc2)c(=O)[nH]c1=O	PI5P4Ka inh -50
